Screen size: about 360,000 compounds; about 2,000 (0.56%) were called active. Roughly 2% stayed inconclusive and do not appear here. The full list was thinned out, with actives kept by preference. A number with no mark means an inactive call. Cut-off read from the data, not from the text of the source: active = activity change below about -65%; inconclusive = mostly about -30% to -63%; inactive = weaker than that.
Biological target: Homeobox protein SIX1 (Homo sapiens) + Protein phosphatase EYA2 (Homo sapiens) (UniProt Q15475+O00167)
Sequence (O00167 whole entry, looked up): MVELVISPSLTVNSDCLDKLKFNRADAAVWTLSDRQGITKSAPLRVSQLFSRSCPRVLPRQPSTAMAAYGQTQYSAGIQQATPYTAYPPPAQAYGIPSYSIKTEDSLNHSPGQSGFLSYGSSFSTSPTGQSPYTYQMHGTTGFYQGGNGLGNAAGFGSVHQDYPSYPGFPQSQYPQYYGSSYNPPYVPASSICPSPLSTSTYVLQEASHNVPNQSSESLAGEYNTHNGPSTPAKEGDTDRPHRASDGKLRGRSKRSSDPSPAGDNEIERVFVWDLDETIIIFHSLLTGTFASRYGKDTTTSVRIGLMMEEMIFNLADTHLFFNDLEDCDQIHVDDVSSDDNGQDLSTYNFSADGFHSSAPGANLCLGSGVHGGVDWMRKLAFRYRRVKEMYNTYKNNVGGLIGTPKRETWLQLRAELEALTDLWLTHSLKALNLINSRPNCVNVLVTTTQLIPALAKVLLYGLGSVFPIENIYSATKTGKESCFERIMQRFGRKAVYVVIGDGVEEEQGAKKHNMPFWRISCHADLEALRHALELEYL
Sequence (Q15475 whole entry, looked up): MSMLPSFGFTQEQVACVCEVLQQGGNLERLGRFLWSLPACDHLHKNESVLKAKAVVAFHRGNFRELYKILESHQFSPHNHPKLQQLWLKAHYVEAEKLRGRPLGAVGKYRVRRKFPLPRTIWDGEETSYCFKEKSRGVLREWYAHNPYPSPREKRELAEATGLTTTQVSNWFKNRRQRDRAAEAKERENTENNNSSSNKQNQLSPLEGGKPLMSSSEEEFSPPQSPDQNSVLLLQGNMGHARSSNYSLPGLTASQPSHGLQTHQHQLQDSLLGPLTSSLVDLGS
Test: qHTS Assay for Inhibitors of the Six1/Eya2 Interaction
Conditions: AlphaScreen GST-Six1/His-Eya2 binding, biochemical; hits give low values
How it was run: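 GST-Six1 + His-Eya2 (5X stock: 250/500 nM); Tris pH 8.0, 300 mM NaCl, 0.05% BSA, 0.02% Tween 20; GSH donor/Ni acceptor beads; 1 h 37 °C dark; AlphaScreen readout.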
% is set by controls: 0 for no effect and ±100 for the full control effect.

| SMILES | activity change |
| --- | --- |
| Cc1cc(C)c(S(=O)(=O)NN=C2c3ccccc3[C@H]3Cc4csc[n+]4[C@@H]23)c(C)c1 | -12.5% |
| O=C(CN1C(=O)c2cccc3cccc(c23)C1=O)N1CCCCC1 | 2.22% |
| N#Cc1ccc(OCC(=O)Nc2nc(-c3ccccn3)cs2)cc1 | -90% (active) |
| O=c1nc2s/c(=C\c3ccco3)c(=O)n2nc1Cc1ccccc1 | -82.8% (active) |
| O=S(=O)(NCCc1ccc(F)cc1)c1cccc2cccnc12 | -7.51% |
| COc1ccc(NC(=O)CSc2ccc(-c3ccco3)nn2)c(OC)c1 | -14.2% |
| O=S1(=O)CCN(Cc2ccccc2)CC1 | -0.459% |
| CC1(C(=O)Nc2ccc3c(c2)OCCO3)CSCC(=O)N1CCOc1ccccc1 (centres undefined) | -5.39% |
| COCCNC(=O)CSc1nc(N)c(NC(=O)c2ccco2)c(=O)[nH]1 | 2.42% |
| Cc1ccc(S(=O)(=O)N(C)c2ccc(OCC(=O)OCc3ccc(C#N)cc3)cc2)cc1 | 5.43% |
| O=C(Nc1ccc(Br)cc1)c1cc(S(=O)(=O)Nc2ccccn2)ccc1Cl | -3.31% |
| COC(=O)[C@@]12C[C@@H](CC(=O)NCc3cccc(C(F)(F)F)c3)C(=O)N(Cc3ccco3)C1=CCC(C)(C)C2 | -8.64% |
| Cc1ccc(-n2ncc3c(Nc4cccc(C(=O)O)c4)ncnc32)cc1 | -66.4% (active) |
| O=S1(=O)CC(N2CCN(Cc3ccccc3F)CC2)CN1Cc1cn(Cc2cccc(C(F)(F)F)c2)nn1 (centres undefined) | 1.67% |
| O=C(COc1ccc(Cl)cc1)NCc1nnc(SCC(=O)NCC2CCCO2)o1 (centres undefined) | 17.7% |
| Cc1ccc(C(=O)N2CCN(C3CCCCC3)CC2)s1 | -13.4% |
| Cc1cccc(NC(=O)c2cccc(S(=O)(=O)N3CCCC3)c2)n1 | -10.7% |
| CC(=O)N1Cc2cc(C(=O)NCc3cccc(F)c3)nc(-c3cccc(C4=CCCC4)c3)c2[C@H]1CCO | -15.8% |
| Cc1cc(=O)oc2cc(OCC(=O)N3CCN(c4ccc(F)cc4)CC3)c(Cl)cc12 | 3.08% |
| CCCCNC(=O)C[C@@H]1C[C@@]2(C(=O)OC)CC(C)(C)CC=C2N(Cc2ccco2)C1=O | -8.69% |
| CCOC(=O)c1c(C)oc2ccc(OCC(=O)N(CC)CC)cc12 | -68.9% (active) |
| O=C(CSc1nnc(-c2ccncc2)o1)Nc1cccc(Cl)c1 | -1.81% |

| SMILES | activity change |
| --- | --- |
| Cc1c(Cl)c([N+](=O)[O-])nn1CCCC(=O)NC(C)c1ccccc1 (centres undefined) | 7.3% |
| CN1C(c2ccc(F)cc2)=CS/C1=C(/C#N)c1nnc2n1-c1ccccc1SC2 | -14.2% |
| COc1ccc(/C=N/N(C)C2=NS(=O)(=O)c3ccccc32)cc1OC | -67.9% (active) |
| CCOc1ccc(N2C(=O)CSC2=NC#N)cc1 | 2.91% |
| COc1cccc(/C=N/NC(=O)c2[nH]nc3c2CCc2ccccc2-3)c1O | -65.7% (active) |
| O=C(COC(=O)COc1cc(Cl)c(Cl)cc1Cl)NC1CC1 | 3.24% |
| Cc1ccc2cc(C#N)c(NCCNC(=S)NCCCN3CCOCC3)nc2c1 | -1.85% |
| O=C1c2ccccc2C(=O)c2c1cccc2N1CCN(Cc2ccccc2)CC1 | -88.9% (active) |
| O=C(COc1cc(Cl)c(Cl)cc1Cl)NCCc1ccccn1 | -7.95% |
| COc1ccc(C(O)C(O)(C(=O)OC(C)C)c2ccc(C)cc2)cc1 (centres undefined) | 10.6% |
| CCOc1ccc(C(CCc2ccccc2)NC(=O)c2ccc(OC)c(OC)c2)cc1OCC (centres undefined) | -5.59% |
| COc1cccc(CNC(=O)C2CCN(S(=O)(=O)c3cccc4cccnc34)CC2)c1 | -4.19% |
| COc1ccc(CC(=O)N/N=C(\C)c2ccccn2)cc1 | -85.5% (active) |
| CCc1ccc(-c2cc(C)no2)cc1S(=O)(=O)NCCc1ccc(S(N)(=O)=O)cc1 | -4.17% |
| CCCCCc1c(Cc2ccccc2)ncn1CCc1ccccc1OC | 7.11% |
| C[C@H](NC(=O)[C@@H]1CCCN1C(=O)[C@@H]1CCCN1C(=O)c1ccccc1)c1ccccc1 | 0.523% |
| Oc1ccc(/C=N/Nc2nc(-c3ccccc3F)nc3ccccc23)c(O)c1 | -71.7% (active) |
| COCCNC(=O)C1C(=O)Nc2ccccc2C(=O)N1c1ccc2c(c1)OCCO2 (centres undefined) | 7.33% |
| Nc1nnnn1/N=C/c1cccc(Br)c1 | -1.52% |
| CCCCOCCCNC(=O)C[C@@H]1C[C@@]2(C(=O)OCC)CCCC=C2N(CCC2=CCCCC2)C1=O | -13.6% |
| CC(C)(C)C(=O)c1c(N)[nH]c(C(=O)c2ccccc2)c1-c1ccc(F)cc1 | -8.67% |
| NN=C(NN=Cc1ccccc1)c1ccccc1 | 15.8% |

Reference: PubChem BioAssay AID651725 (National Center for Advancing Translational Sciences (NCATS), 2012)
